Assay results taken from PubChem BioAssay AID1851 (National Center for Advancing Translational Sciences (NCATS), 2009).
Values joined by “and” are separate entries in the source; they are usually repeats but may differ in a detail not shown here. Equal values may be shown once. The campaign covered roughly 16,000 compounds. About 2,600 (16%) were called active. Another 20% or so got no clear call; they are omitted. Only a sample is shown. A number with no mark means an inactive call. Calls come from the whole dose curve; as a rule, active = well fitted curve in the direction sought with a large enough effect; inconclusive = small, poorly fitted or top-dose-only effect, or effect the other way; inactive = no such curve, though single readings can be large or run the other way.

biological target: Cytochrome P450 2D6 (Homo sapiens) (UniProt P10635); assay: Cytochrome panel assay with activity outcomes; conditions: recombinant CYP, pro-luciferin dealkylation, luminescence, p450-cyp2d6; series mostly up to 57.1 µM
% is set by controls: 0 for no effect and ±100 for the full control effect.

Cytochrome P450 2D6 (Homo sapiens), sequence (P10635 whole entry, looked up): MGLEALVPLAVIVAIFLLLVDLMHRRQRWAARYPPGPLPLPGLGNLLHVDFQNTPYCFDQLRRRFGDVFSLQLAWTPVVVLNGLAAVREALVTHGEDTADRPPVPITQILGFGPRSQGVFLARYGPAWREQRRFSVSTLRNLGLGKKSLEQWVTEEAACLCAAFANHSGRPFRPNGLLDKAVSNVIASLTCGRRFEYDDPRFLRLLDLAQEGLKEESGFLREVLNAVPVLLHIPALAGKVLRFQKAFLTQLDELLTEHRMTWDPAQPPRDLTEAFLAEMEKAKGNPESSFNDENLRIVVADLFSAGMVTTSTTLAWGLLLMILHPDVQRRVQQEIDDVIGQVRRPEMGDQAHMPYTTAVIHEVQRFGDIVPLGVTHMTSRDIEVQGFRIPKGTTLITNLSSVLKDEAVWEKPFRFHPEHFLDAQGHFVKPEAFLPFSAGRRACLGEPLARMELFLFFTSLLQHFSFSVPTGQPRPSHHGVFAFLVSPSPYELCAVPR

| Structure (SMILES) | AC50 | activity, negative = inhibition |
| --- | --- | --- |
| Cc1cc(Nc2ccccc2)nc(N)n1 | 11.2 µM (active) | – |
| COc1ccc(C2C(C(=O)N3CCN(C)CC3)c3ccccc3C(=O)N2C2CCCCC2)cc1 (configuration not stated) | inactive | – |
| CCOC(=O)N1CCN(C(=O)CCn2nc(-c3ccccc3)ccc2=O)CC1 | inactive | – |
| CCc1ccc(OCC(=O)NC(=S)Nc2ccc(F)cc2)c(Br)c1 | inactive | – |
| CS(=O)(=O)N1CCC2(CCN(C(c3ccccc3)c3ccccc3)CC2)CC1 | 3.16 µM (active) | – |
| Cc1ccc(/C=N/n2cnnc2)s1 | inactive | – |
| CN(C)C(=O)Oc1cccc([N+](C)(C)C)c1 | inactive | – |
| O=C(O)c1cccnc1 | inactive | – |
| O=C(c1cc(C(F)(F)F)cc(C(F)(F)F)c1)N1CCC[C@@]2(CCN(c3ncccn3)C2)C1 | inactive | – |
| N/C(=N\OC(=O)Cc1ccc(-c2ccccc2)cc1)c1cccc([N+](=O)[O-])c1 | inactive | – |
| COc1ccccc1C(=O)NC(=S)N1CCCc2ccccc21 | inactive | – |
| COc1cccc(C2C3=C(CC(C)(C)CC3=O)OC(N)=C2[N+](=O)[O-])c1 (configuration not stated) | inactive | – |
| CSc1ccc(CNc2ccccc2)cc1 | inactive | – |
| Nc1ccc(N=Nc2ccc(-c3ccc(O)cc3)cc2)c2ccc(S(=O)(=O)O)cc12 | – | 3.2% [at 11.4 µM] |
| C=CCSC[C@@H]1Nc2cc(Cl)c(S(N)(=O)=O)cc2S(=O)(=O)N1 | inactive | – |
| COc1ccccc1OCCCOc1ccc([N+](=O)[O-])cc1Cl | 11.2 µM (active) | – |
| O=C1CC(c2ccc3c(c2)OCO3)Sc2nc3ccccc3n21 (configuration not stated) | 8.91 µM (active) | – |
| CN(C(=S)NC(=O)c1ccccc1Br)C1CCCCC1 | inactive | – |
| Nc1nc(-c2cccnc2)cc(-c2cc(-c3cccnc3)nc(N)n2)n1 | – | -6.86% [at 11.4 µM] |
| Cc1ccc(C)c(Cn2cnc3c(cnn3C(C)(C)C)c2=O)c1 | inactive | – |
| Cc1ccc(NC(=O)c2ccc(CSc3nnc(-c4ccncc4)n3C)cc2)cc1 | inactive | – |

| Structure (SMILES) | AC50 | activity, negative = inhibition |
| --- | --- | --- |
| Cc1ccccc1/C=C\C1=NCCN1 | 25.1 µM (active) | – |
| CCCCOC1(c2ccccc2)OC(=O)c2ccccc21 (configuration not stated) | inactive | – |
| CS(=O)(=O)N1CCC2(CCN(c3cccc(-c4ccccc4)c3)CC2)CC1 | inactive | – |
| O=C(Nc1ccc(C(=O)Nc2ccc(C(=O)Nc3ccc(S(=O)(=O)O)c4cc(S(=O)(=O)O)cc(S(=O)(=O)O)c34)cc2)cc1)Nc1ccc(C(=O)Nc2ccc(C(=O)Nc3ccc(S(=O)(=O)O)c4cc(S(=O)(=O)O)cc(S(=O)(=O)O)c34)cc2)cc1 | inactive | – |
| C=CCSc1nc(C)cc(/C=C\c2ccccc2)c1C#N | 2.82 µM (active) | – |
| COc1cccc(C2=NOC(C(=O)NCCN3CCOCC3)C2)c1 (configuration not stated) | inactive | – |
| COC(=O)c1sccc1NC(=O)c1cc(-c2ccc(C)cc2)nc2ccccc12 | inactive | – |
| COc1ccc(C(=O)N2CCC[C@@]3(CCN(c4cccc(-c5ccccc5)c4)C3)C2)cc1 | inactive | – |
| CCOC(=O)C1=C(C)NC(C)=C(C(=O)OC)[C@@H]1c1cccc([N+](=O)[O-])c1 | – | -12% [at 25.6 µM] |
| CCOc1ccc(NC(=O)N2CCC(C(N)=O)(N3CCCCC3)CC2)cc1 | inactive | – |
| C[C@@]1(C(NC(=O)Cc2ccccc2)c2ccc(-c3ccccc3)cc2)C[C@H]1C1CCCCC1 (some centres not stated) | inactive | – |
| N=C(N)SCc1cccc(-c2nc3ccccc3c(=O)o2)c1 | – | 6.52% [at 11.4 µM] |
| CCOc1ccc(N2C(=O)C3C4C=CC(CC4)C3C2=O)c([N+](=O)[O-])c1 (configuration not stated) | 11.2 µM (active) | – |
| CC(=O)c1cnc2c(C(=O)O)cnn2c1C | inactive | – |
| Nc1ccc(S(=O)(=O)Nc2cnc3ccccc3n2)cc1 | inactive | – |
| Cc1cc(C)c2c(-n3cccc3)n[nH]c2n1 | 25.1 µM (active) | – |
| CCn1c(SCC(=O)NC2CCCCC2)nnc1-c1cc2cccc(OC)c2o1 | inactive | – |
| Cc1ccc(Oc2nc(-c3ccccc3)ncc2S(C)(=O)=O)cc1 | inactive | – |
| COc1cc(OC)c(C2C(C(=O)Nc3ccc(C)cc3C)=C(C)Nc3ncnn32)cc1OC (configuration not stated) | inactive | – |
| CCCCCC(=O)Nc1cc2[nH]c(=O)cc(COC)c2cc1C | inactive | – |
| CN(C)c1oc(-c2ccccc2)nc1C#N | inactive | – |

| Structure (SMILES) | AC50 | activity, negative = inhibition |
| --- | --- | --- |
| CN(C)c1ccc(-c2nc(N3CCNCC3)c3ccccc3n2)cc1 | 12.6 µM (active) | – |
| CCOC(=O)c1c(C)n(C)c2ccc(OC(=O)c3ccco3)cc12 | inactive | – |
| CNC(=O)Oc1ccc2c(c1)[C@@]1(C)CCN(C)[C@@H]1N2C | 1.26 µM (active) and 631 nM (active) | – |
| COc1cccc(-c2cc3nc(-c4ccccc4)cc(N4CCC5(CC4)OCCO5)n3n2)c1 | inactive | – |
| CCOc1ccc(NC(=O)c2ccc(OC)cc2)cc1 | inactive | – |
| CC(=O)OC1CCC(OC(C)=O)c2c1n([O-])c(C)c(C)[n+]2=O (configuration not stated) | inactive | – |
| CC(=O)N=c1sc(S(N)(=O)=O)nn1C | inactive | – |
| CC(=O)c1c(N2CCC(C(N)=O)CC2)nc(=S)n(-c2ccccc2)c1C | inactive | – |
| COCCn1c(=O)c(-c2ccc(F)c(F)c2)nc2cncnc21 | inactive | – |
| O=C(Nc1ccccc1)N1CC[C@@]2(CCCN(C(=O)c3cc(C(F)(F)F)cc(C(F)(F)F)c3)C2)C1 | 15.8 µM (active) | – |
| Cc1ccc(S(=O)(=O)N[C@H]2COC(=O)C/C=C\[C@@H](C)COC(=O)C/C=C\[C@@H]2C)cc1 | – | 15.5% [at 11.4 µM] and -2.8% [at 11.4 µM] |
| CCOC(=O)CSCC(NC(=O)OC(C)(C)C)C(=O)OCC (configuration not stated) | inactive | – |
| COC(=O)CSc1ncc(OC)c(OC)n1 | inactive | – |
| CN1CCc2ccccc2[C@@H]1Cc1ccccc1NC(=O)c1sc2ccccc2c1Cl | 0.0794 µM (active) | – |
| CCOc1ccc(OCc2ccc(C(=O)N3CCc4ccccc4C3)o2)cc1 | inactive | – |
| COC(=O)CN(c1ccc(OC)cc1)S(=O)(=O)c1c(C)noc1C | inactive | – |
| CCCN[C@@H](C)C(=O)Nc1c(C)csc1C(=O)OC | – | -8.72% [at 25.6 µM] |
| CCC(C)(C(=O)NC1CCCC1)N(C(=O)c1ccccn1)c1ccccc1 (configuration not stated) | inactive | – |
| COc1ccc(-n2nnnc2-c2cn(C)nc2C(F)(F)F)cc1 | inactive | – |
| O=S1(=O)N[C@H]2CC[C@@H]3NS(=O)(=O)N[C@H]4CC[C@H](N1)N4S(=O)(=O)N23 | – | 12.7% [at 11.4 µM] |
